Compounds without any hit were thinned out: in the full panel of roughly 83,000, 20% have a hit.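 Step 1: grow cells in 96-well plates. Step 2: add test compound at a single concentration. Step 3: incubate 48 h. Step 4: record percent growth.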 A number with no mark means an inactive call. Activity calls are given as the source filed them. The calls were made as follows: active = growth percent below 10; inactive = the rest.
How the values were obtained:
Test in all cases: NCI-60 one-dose screen, 48 h (100 = growth as untreated, 0 = no growth, -100 = all killed)
Details in all cases: 10 µM unless noted
SR leukemia = test system: SR leukemia
OVCAR-8 ovarian = test system: OVCAR-8 ovarian
OVCAR-5 ovarian = test system: OVCAR-5 ovarian
OVCAR-4 ovarian = test system: OVCAR-4 ovarian
SK-OV-3 ovarian = test system: SK-OV-3 ovarian
IGROV1 ovarian = test system: IGROV1 ovarian
OVCAR-3 ovarian = test system: OVCAR-3 ovarian
HS 578T breast = test system: HS 578T breast
NCI/ADR-RES ovarian = test system: NCI/ADR-RES ovarian

SMILES	growth (SR leukemia)	growth (OVCAR-8 ovarian)	growth (OVCAR-5 ovarian)	growth (OVCAR-4 ovarian)	growth (SK-OV-3 ovarian)	growth (IGROV1 ovarian)	growth (OVCAR-3 ovarian)	growth (HS 578T breast)	growth (NCI/ADR-RES ovarian)
N#Cc1c(-c2cccs2)cc(-c2cccnc2)[nH]c1=O	95.9%	97.9%	96.9%	118%	97.2%	108%	104%	102%	103%
CCOc1nc(-c2ccccc2)cc2c(O)c(C(=O)NN)[nH]c(=O)c12	90.8%	109%	106%	100%	113%	55.2%	79%	87.6%	87.9%
COc1ccc(C/C(C)=C(/c2ccc(OCCN3CCCCC3)cc2)c2ccc(OC(=O)NCc3ccccc3)cc2)cc1	-58% (active)	-83.5% (active)	-78.6% (active)	-91.4% (active)	-93.7% (active)	-71.1% (active)	-89.2% (active)	-57.6% (active)	-75.7% (active)
C[C@H](NC(=O)[C@@H](C)N)[C@H](Oc1ccc2c(cnn2-c2ccc(F)cc2)c1)c1ccc2c(c1)OCCO2	-41.9% (active)	57.8%	64.7%	60.7%	49.2%	40.9%	55.8%	64.8%	57.6%
CC(=O)N1N=C(c2ccc(Nc3nc(Nc4ccc(Cl)cc4)nc(Nc4ccc(Cl)cc4)n3)cc2)CC1c1ccco1 (stereo not given)	64.9%	83.2%	105%	97.3%	124%	89.4%	104%	114%	93.5%
Nc1c(C(=O)Nc2ccncc2)sc2nc3c(cc12)CCCCCC3	20.8%	86.7%	–	86.9%	79.6%	–	–	83.2%	89%
O=C(CCCCC1CCSS1)Nc1ncnc2n[nH]c(-c3ccc(Oc4ccccc4)cc3)c12 (stereo not given)	32.9%	100%	101%	108%	123%	93.5%	116%	117%	89%
CNC(=O)c1cc(Oc2ccc3c(c2)sc2nc(-c4cc(OC)c(OC)c(OC)c4)cn23)ccn1	35.5%	49.1%	104%	46.2%	77.7%	72.7%	71.9%	70.2%	63.5%
O=C(/C=C/c1cccs1)c1ccc(Cl)nc1	82.5%	99.3%	103%	104%	95.7%	107%	–	105%	108%
CCN1CCN(c2cc(C(=O)Nc3nc(-c4cc(OC)c(OC)c(OC)c4)cs3)cc(C(F)(F)F)c2)CC1	9.19% (active)	65.1%	74.6%	68.9%	90.5%	41.5%	81.3%	68.1%	55.8%
Cc1ccc(/C=C2\CN(C(=O)OC(C)(C)C)C/C(=C\c3ccc(C)cc3)C2=O)cc1	-13.1% (active)	25%	112%	65.4%	104%	69.3%	7.18% (active)	59.6%	76.3%
O=C1c2c(c3c4ccccc4[nH]c3c3ccc4ccccc4c23)C(=O)N1CCN1CCCCC1	2.17% (active)	25.6%	74.8%	64.8%	53.7%	52.8%	51.1%	90.2%	40.9%
Cn1ccc2c3c(ccc21)CC3=O	108%	107%	102%	119%	113%	112%	117%	121%	115%
Cc1ccc(-c2nn(-c3ccccc3)cc2C=C2C(=O)ON=C2C(C)C)cc1	-23.5% (active)	59.7%	104%	–	110%	54.7%	87.7%	56.4%	96.4%
COC(=O)/C=C1/SC(=Nc2ccc(C)cc2)N(CCc2c[nH]c3ccc(O)cc23)C1=O	-27.4% (active)	29.4%	108%	51.1%	98.4%	27.5%	32.7%	55.1%	50%
Nc1c(C(=O)Nc2ccccc2Cl)sc2nc3c(cc12)C(O)CCC3 (stereo not given)	13.4%	32.3%	80.6%	53.9%	42.9%	57.2%	15.5%	58.5%	18.8%
COc1cc(OC)cc(C2=C3CC[C@@H]4[C@H](CC[C@]5(C)C(=O)CC[C@@H]45)C3=CC3C(O)c4cccnc4N4C(=O)COC234)c1 (stereo not given in full)	82.3%	95%	95.5%	87.1%	116%	101%	115%	90.1%	105%
COc1cc(NC(C)CCCNC(C)C)c2ncccc2c1OC (stereo not given)	110%	91.3%	91.4%	76.1%	96.3%	75.9%	70%	91.9%	85.4%
CCOC(=O)C(=Cc1cccc(Br)c1)C(=O)OCC	3.67% (active)	29.5%	42.9%	48.2%	86.2%	47.8%	15.6%	25.6%	–
N#CCSc1nnc2n(Cc3ccccc3)c(=O)c3c4c(sc3n12)CCCC4	94.8%	95.1%	92.2%	101%	107%	74.2%	–	95.3%	91%

SMILES	growth (SR leukemia)	growth (OVCAR-8 ovarian)	growth (OVCAR-5 ovarian)	growth (OVCAR-4 ovarian)	growth (SK-OV-3 ovarian)	growth (IGROV1 ovarian)	growth (OVCAR-3 ovarian)	growth (HS 578T breast)	growth (NCI/ADR-RES ovarian)
COc1ccc(C(c2cc(OC)c(OC)c(OC)c2)N2CCN(c3ccccc3)CC2)cc1 (stereo not given)	33.2%	99.1%	102%	89.9%	78.5%	72.7%	90.1%	101%	85.9%
COc1ccc(-c2nc3c(c(-c4ccccc4)nn3-c3ccccc3)c(-c3ccc(N4CCN(C)CC4)cc3)c2C#N)cc1	63.3%	93.7%	104%	107%	109%	–	103%	100%	93%
COc1cc(-c2cc(-c3cccs3)c(C#N)c(N3CCOCC3)n2)cc(OC)c1OC	-1.19% (active)	74.3%	96.4%	85.8%	141%	73.5%	–	90.6%	58.2%
CCNC(=O)c1[nH]cc(-c2ccccc2)c1-c1cc(OC)c2c(c1OC)OCO2	93%	98.9%	98.5%	98.6%	90.3%	88.5%	104%	93.2%	93%
COC(C(=O)[C@@H](O)[C@@H](C)O)[C@@H]1Cc2cc3cc(O[C@H]4C[C@@H](O[C@H]5C[C@@H](O)[C@H](O)C(C)O5)[C@H](O)C(C)O4)c(C)c(O)c3c(O)c2C(=O)[C@H]1O[C@H]1C[C@@H](O[C@H]2C[C@@H](O[C@H]3C[C@@H](O)[C@H](OC)C(C)O3)[C@@H](O)C(C)O2)[C@H](O)C(C)O1 (stereo not given in full)	3.51% (active)	7.56% (active)	14.8%	–	19.1%	16.9%	5.62% (active)	20.3%	59.5%
C#CCOc1ccc2ncnc(Nc3ccc(NC(=O)CCl)cc3)c2c1	-7.69% (active)	2.5% (active)	30.5%	-17.5% (active)	22.4%	-55.3% (active)	-38.6% (active)	27.6%	7.93% (active)
O=C1c2cccc3cccc(c23)C(=O)N1N1C(=O)c2cccc3c(N4CCOCC4)ccc(c23)C1=O	92.4%	96.2%	97.1%	108%	90%	95.6%	106%	90.3%	–
S=C1CCSC(=S)N1CCCN1C(=S)CCSC1=S	21%	55.3%	82.8%	83.7%	112%	–	34.1%	83.2%	80.7%
CC(C)(C)n1cc(-c2ccnc(NCCNS(=O)(=O)c3cccc(F)c3)c2)c(-c2ccccc2)n1	32.6%	87.9%	105%	72.7%	102%	97.2%	101%	92.9%	89.5%
CC1(C)CC[C@]2(C(=O)O)CC[C@]3(C)C(=CC[C@@H]4[C@@]5(C)C/C(=C/O)C(=O)C(C)(C)[C@@H]5CC[C@]43C)[C@@H]2C1	36.3%	29.3%	81.4%	63%	89.8%	31.4%	–	74.1%	38.8%
Cc1ccc(Sc2oc(-c3ccc(C)cc3)nc2[P+](c2ccccc2)(c2ccccc2)c2ccccc2)cc1	-18.8% (active)	5.45% (active)	–	-3.08% (active)	-3.38% (active)	-74.4% (active)	-3.45% (active)	-8.27% (active)	–
CN(C)C1CCN(Cc2ccc(NC(=O)c3cncc(C#Cc4cnc(N)c5ncccc45)c3)cc2C(F)(F)F)CC1	1.15% (active)	-25.4% (active)	123%	-14.7% (active)	103%	112%	97.9%	44.9%	-63.9% (active)
Cc1nc(N2CCOCC2)sc1S(N)(=O)=O	98.3%	103%	96.5%	112%	102%	99.4%	102%	100%	102%
C=CCn1cc(-c2nc3ccccc3s2)c2cc(-c3ccc4c5c(cccc35)C(=O)N(N)C4=O)ccc21	89.7%	102%	103%	97.8%	95.3%	69.8%	100%	103%	96.5%
COc1cc2c(c(OC)c1OC)C(=O)CC(c1cccc(NC(=O)c3ccc(Br)cc3)c1)O2 (stereo not given)	3.88% (active)	14.1%	–	53.9%	74.7%	45.9%	46.5%	71%	8.47% (active)
CCn1c(=S)sc2c(Nc3ccc(F)cc3)nc(-c3cccnc3)nc21	95.6%	43.7%	85.8%	-12% (active)	56.6%	75.3%	78.7%	49%	55.4%
CO[C@]12C=C/C(=C(/C(=O)OCc3cccnc3)C(=O)CCCCCCCC[C@@]3(OC)C=C/C(=C(/C(=O)OCc4cccnc4)C(=O)CCCCCCCC1)O3)O2	-9.1% (active)	19.9%	-5.24% (active)	11%	57.4%	2.68% (active)	-19.3% (active)	37%	36.3%
CCCCN1C(=O)/C(=c2\sc3n(c2=O)C2C(NN=3)N(CC)C(=O)N2CC)c2ccccc21 (stereo not given)	11%	-12.5% (active)	25.8%	37.5%	24.5%	2.64% (active)	-31.5% (active)	6.5% (active)	-9.17% (active)
CCN1CC(=O)N(/N=C2\C(=O)Nc3ccccc32)C1=S	83.1%	95.4%	97.2%	97.2%	78.4%	55.3%	98.1%	83%	103%
